Source: PubChem (National Center for Advancing Translational Sciences (NCATS))
Hits are enriched below; roughly 7% of the tested compounds scored in any of these assays.
DRD3 agonist – D3 dopamine receptor (human) agonism | P35462 | D3R DiscoveRx beta-arrestin cells, luminescence, 90 min | max activation, % | hit rate 0.58% among 410,000; in the data active = max activation above about 30%; note: 0% is about no effect
Target sequence (P35462 whole entry, looked up): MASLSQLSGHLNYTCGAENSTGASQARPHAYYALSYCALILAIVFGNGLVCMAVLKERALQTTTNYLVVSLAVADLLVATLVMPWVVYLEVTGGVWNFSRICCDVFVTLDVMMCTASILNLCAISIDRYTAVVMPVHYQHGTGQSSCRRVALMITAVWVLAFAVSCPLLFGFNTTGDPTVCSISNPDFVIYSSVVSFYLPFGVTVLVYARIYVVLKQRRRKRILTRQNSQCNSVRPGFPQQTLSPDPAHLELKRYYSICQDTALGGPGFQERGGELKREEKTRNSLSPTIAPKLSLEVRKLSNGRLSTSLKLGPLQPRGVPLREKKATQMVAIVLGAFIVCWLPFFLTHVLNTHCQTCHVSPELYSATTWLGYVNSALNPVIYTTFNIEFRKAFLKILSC
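Agonist-mode cell screen: cells plated at 1500/well and incubated overnight at 37 °C, then exposed to library compounds for 90 min at 37 °C. Detection reagent was added for 30–60 min at room temperature, and luminescence was read.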
ATXN viability – cell viability loss in ATXN counter-screen. hit rate 0.49% among 400,000. S2 cells (HEK-293 line with an ATXN2-luciferase reporter) viability, CellTiter-Fluor protease fluorescence, 24 h. Potency, µM (top dose mostly 56.7 µM), usual class: cytotoxic. AID 651635; note: potency is the fitted concentration of half-maximal effect; nearly all actives have a fitted effect of over 40% in size
DRD3 antagonist – blocks the human D3 dopamine receptor; hit rate 2.5% among 360,000; D3R cells, DiscoveRx beta-arrestin luminescence, antagonist mode; active compounds read low; max response, negative = inhibition, %; AID 652054; in the data active = max response below about -50%; inconclusive = no clear call, values can overlap the other calls; note: % is set by controls: 0 for no effect and ±100 for the full control effect
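Cells plated overnight at 1500 cells/well, then exposed to library compounds with dopamine controls for 90 minutes at 37 degrees C. DiscoveRx reagent added for 30–60 minutes at room temperature; luminescence read, quantitative HTS format.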
IL-1B inflam inh – inhibitors of inflammasome signaling (IL-1 beta secretion); AID 743279; THP-1 LPS/ATP IL-1B secretion, AlphaLISA, 16 h; active compounds read low; hit rate 4.7% among 360,000; activity change, % at 57.5 µM; in the data active = activity change below about -50%; inconclusive = mostly about -30% to -49%; note: % is set by controls: 0 for no effect and ±100 for the full control effect
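Secreted IL-1B measured by AlphaLISA bead assay after 16 h compound exposure of THP-1 cells; compounds (final up to 57.5 uM) added 1 h before LPS (250 ng/mL) and ATP (1.25 mM) stimulation; lower signal means less secretion.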
ATXN2 expr inh – reduces ATXN2 reporter expression in HEK-293 cells | HEK-293 ATXN2-luciferase reporter, luminescence, 24 h | Potency, µM (top dose mostly 57 µM), without a hit: at the top dose activity change, negative = inhibition, most hits filed as inhibitors | hit rate 0.72% among 360,000; note: potency is the fitted concentration of half-maximal effect; % is set by controls: 0 for no effect and ±100 for the full control effect; nearly all actives have a fitted effect of over 55% in size
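qHTS (up to 57 uM final) was run with 24 h compound exposure of reporter cells at 37 °C. Each well was multiplexed: SteadyGlo luminescence measured ATXN2-luciferase expression after a fluorogenic Gly-Phe-AFC viability readout (25 uM final).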
Integrin act MD – activators of alpha7 integrin expression for muscular dystrophy; alpha7betagal myoblasts, beta-gal FDG fluorescence, 48 h; Potency, µM (series often up to 38.3 µM), for inactives: at the top dose activation, actives largely listed as activators; hit rate 0.064% among 350,000;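 note: potency is the fitted concentration of half-maximal effect; 100% = response of the positive control SU9516; nearly all actives have a fitted effect of over 60% in size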
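Alpha7betagal+/- myoblasts (passage 13) were plated 16-24 hr, then exposed to compounds (1:260 dilution of DMSO stock) for 48 hours at 37C. After MPER lysis, β-galactosidase reporter activity was read as FDG fluorescence (ex 480/em 540) after 30 minutes.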
An asterisk follows results filed as active; i = inactive; ? = inconclusive; . = no result shown; [ ] = dose if it differs, or a comment. Unless noted, calls come from the whole dose curve; as a rule, active = well fitted curve in the direction sought with a large enough effect; inconclusive = small, poorly fitted or top-dose-only effect, or another doubt; inactive = no such curve, though single readings can be large; an effect the other way counts as inactive or inconclusive.

SMILES	DRD3 agonist	ATXN viability	DRD3 antagonist	IL-1B inflam inh	ATXN2 expr inh	Integrin act MD
COc1ccc(-c2nn(-c3ccccc3C)cc2CNC(C)Cn2cncn2)cc1F (stereo not given)	-6	i	0	9	-17%	?
Cc1ccc(C2Nc3ccccc3NC3=C2C(=O)OC(C)C3)cc1 (stereo not given)	6	i	-5	8	-13%	10%
c1ccc(-c2c[n+]3c(n2-c2ccccc2)CCC3)cc1	-17	i	-9	0	.	-18%
CC(=O)CCc1ccc(OCC(O)CNCCOc2ccc(C)cc2)cc1 (stereo not given)	51*	i	-25	?	-22%	-68%
Cc1ccc(S(=O)(=O)c2nc(S(=O)(=O)c3ccccc3)sc2N2CCN(CCO)CC2)cc1	-18	i	-74*	-68*	-2%	0%
Clc1ccc2c(NCCNC3CCCCC3)ccnc2c1	-20	.	-98*	-95*	2.2µM*	-66%
CCOC(=O)c1c(NC(=O)COc2ncnc3sccc23)sc2c1CCC2	35*	i	20	17	2%	-34%
CCN1C(=O)c2ccccc2S(=O)c2ccc(C(=O)NCc3ccc(OC)cc3)cc21 (stereo not given)	-7	?	-51*	29	.	-7%
Cc1ccc2nc(N(CCCN(C)C)C(=O)COc3ccc(Cl)cc3)sc2c1	-11	?	-16	-28	.	-25%
CC1(C)SC(=S)N(NC(=O)Nc2ccccc2)C1N(O)C(=O)Nc1ccccc1 (stereo not given)	3	?	4	-16	-9%	7%
O=C(NN=Cc1c(F)c(F)c(F)c(F)c1F)c1ccc(NS(=O)(=O)c2cccs2)cc1	2	i	4	-99*	-16%	-29%
CCC(=O)c1ccc(OC(=O)c2cnccn2)cc1	-6	i	16	28	-4%	3%
O=C(N/N=C/c1ccc(Cl)c([N+](=O)[O-])c1)c1ccc2nc[nH]c2c1	-17	i	?	-96*	-13%	-40%
NC(Cc1ccc(Cl)cc1)c1csc(Nc2ccc(-c3ccccc3)nn2)n1 (stereo not given)	4	?	36	-50*	?	.
COC(=O)c1cc(NCc2c(F)cccc2Cl)ccc1N1CCOCC1	-9	i	-11	-3	-19%	-5%[7.66 µM]
CCC1Oc2ccccc2C(=O)N(CC(=O)c2ccc3c(c2)OCCO3)C1=O (stereo not given)	0	i	0	0	17%	?
CCOc1cc(CNCc2ccc(C(=O)O)cc2)ccc1OC	-16	i	-4	3	-13%	20%
C/C(=N\NC(=O)C1COc2ccccc2O1)c1ccc(N2CCOCC2)cc1 (stereo not given)	-1	.	-5	-18	3%	12%
CN(C)CCCN(C(=O)c1ccc(C(=O)c2ccccc2)cc1)c1nc2cc3c(cc2s1)OCO3	-12	?	-55*	-68*	?	-28%
COc1ccc(-c2cc(C(=O)N3CCCC3)c3ccccc3n2)cc1OC	1	i	2	-28	1%	-47%
COC(/C=C/Nc1ccc(OC)cc1)=C(C#N)C#N	2	i	15	-59*	-7%	19%
CCc1ccc2[nH]c(=O)c(C(c3nnnn3CC3CCCO3)N3CCCc4ccccc43)cc2c1 (stereo not given)	38*	?	8	?	-6%	22%
COc1cccc(CN2CCC2(C)C(=O)Nc2cccc3cccnc23)c1F (stereo not given)	-3	?	3	21	?	.
Nc1ccccc1OCP(=O)(c1ccccc1)c1ccccc1	1	i	10	7	.	6%
Cc1cc(NC(=O)CN2C(=O)/C(=C/c3cccc(Br)c3)SC2=S)no1	3	i	16	13	-6%	2%
SMILES	DRD3 agonist	ATXN viability	DRD3 antagonist	IL-1B inflam inh	ATXN2 expr inh	Integrin act MD
CCOC(=O)C1=C(CSCC(=O)OC)NC(=O)NC1c1cc(C)ccc1C (stereo not given)	1	i	13	-15	19%	-8%[7.66 µM]
COc1ncnc2sc(-c3ccccc3)cc12	-2	i	3	-10	65%	9%
CCn1c2ccccc2c2cc(CNCCCN3CCOCC3)ccc21	-8	i	-100*	-14	.	-82%
COc1ccc2c(=O)cc(-c3ccccc3F)oc2c1	-3	i	-18	-61*	17%	-16%
CC1CN(c2nc3ccccn3c(=O)c2C=O)CC(C)O1 (stereo not given)	-7	i	-24	-15	-8%	17%
O=c1c2cnn(-c3ccccc3)c2nnn1Cc1ccccn1	-6	i	-25	1	3%	-5%
CCc1ccccc1NC(=O)CN(c1cccc(C)c1C)S(C)(=O)=O	-1	i	.	.	7%	.
COc1ccc(-c2noc(CCC(=O)NCCCN3CCN(c4ccccc4F)CC3)n2)cc1	-13	i	-95*	-23	-25%	-47%
CCN(C[C@H]1N[C@@](CC)(C(=O)OC)[C@H]2C(=O)N(Cc3ccccc3)C(=O)[C@@H]12)C(=O)Nc1ccc(OC)cc1	13	i	21	-10	6%	8%
CSC1=NCCN1C(=O)COc1ccccc1	6	i	7	0	2%	4%
COc1ccc(-c2csc(NC(=O)c3ccc(OCC(=O)N4CCOCC4)c(OC)c3)n2)cc1	9	?	41	-79*	-12%	-10%
COC(=O)c1c(NC(=O)/C=C/C(=O)O)sc(C)c1-c1ccc(C)c(C)c1	-1	i	-19	-95*	?	-20%
Cc1snc(SCC(=O)c2ccc([N+](=O)[O-])cc2)c1C#N	0	i	10	-4	26%	19%
O=c1c2ccccc2sn1-c1cccc(Cl)c1	-6	25µM*	?	-102*	-25%	-51%
Cc1c(C(=O)NCc2ccoc2)oc2ccc3c(c12)C(=O)CC(C)(C)O3	-9	i	14	-52*	85%	-6%
Cc1ccc(-c2ccc(=O)n(CC(=O)N3CCN(c4cccc(C)c4)C(C)C3)n2)cc1 (stereo not given)	14	i	6	-61*	-24%	3%
COC(=O)C1Cc2c([nH]c3ccccc23)C2(CCN(Cc3ccccc3)CC2)N1 (stereo not given)	-23	i	-93*	-86*	-22%	-29%
COc1ccc(S(=O)(=O)N2CCCCCC2)cc1C(=O)N(C)Cc1ccc(C(C)(C)C)cc1	11	?	2	-72*	?	-49%
